# PubChem BioAssay
# Activity calls are given as the source filed them.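 How the source made its calls, unless noted: active means fluorescence slope after compound addition differing from the mean of all screened samples at 99.7% confidence, in either direction; inactive means the rest.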
# Molecular target: Alpha-2C adrenergic receptor (Homo sapiens) (UniProt P18825)
# Assay: compounds altering alpha2C-coupled GIRK flux – cell-based, HEK293 alpha2C/GIRK1/2, thallium flux, primary screen (AID 624);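 further: slope of fluorescence ratio to pre-addition baseline per second over 15 to 24 s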
# Details: thallium flux BTC fluorescence, at 10 µM, actives lie on both sides
# Chain of Alpha-2C adrenergic receptor (Homo sapiens) (P18825 whole entry, looked up): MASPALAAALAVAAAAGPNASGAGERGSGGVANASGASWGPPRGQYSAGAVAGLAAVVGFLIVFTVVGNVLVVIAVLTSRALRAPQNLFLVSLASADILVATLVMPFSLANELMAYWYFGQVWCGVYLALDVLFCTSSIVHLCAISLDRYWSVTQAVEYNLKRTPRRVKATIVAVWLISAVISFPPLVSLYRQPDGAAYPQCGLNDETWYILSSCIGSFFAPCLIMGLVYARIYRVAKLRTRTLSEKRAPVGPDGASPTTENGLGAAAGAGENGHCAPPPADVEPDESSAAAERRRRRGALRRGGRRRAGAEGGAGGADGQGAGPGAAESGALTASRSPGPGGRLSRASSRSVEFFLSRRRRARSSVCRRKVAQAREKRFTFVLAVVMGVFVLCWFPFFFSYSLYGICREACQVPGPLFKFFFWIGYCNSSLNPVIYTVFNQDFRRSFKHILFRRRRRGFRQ
row,Compound,slope
1,O=C(Cn1nc(Cc2ccncc2)c2ccccc2c1=O)N1CCN(C(=O)c2ccco2)CC1,0.0062 (inactive)
2,O=C(CSc1nnnn1-c1ccc2c(c1)OCO2)NCc1cccs1,0.00659 (inactive)
3,Cc1occc1-c1nnc(SCC(=O)c2ccc(F)cc2)n1Cc1ccco1,0.00656 (inactive)
4,CC(C)(C)NC(=O)C(c1ccco1)N(C(=O)Cn1nnc(-c2ccc(F)cc2)n1)c1ccccc1F (stereo not given),0.00563 (inactive)
5,CCOC(=O)C(CC)Sc1nc2c(c(=O)[nH]c(=O)n2C)n1C/C=C(/C)Cl (stereo not given),0.00361 (inactive)
6,CCN1CCN(C(=O)Cn2ncc3ccsc3c2=O)CC1,0.00578 (inactive)
7,Cc1cc(N2CCOCC2)nc2ccc(NC(=O)C3CCC(C)CC3)cc12 (stereo not given),0.00409 (inactive)
8,O=C(Nc1cccc(F)c1)C1C2C=CC3(CN(CCCN4CCOCC4)C(=O)C13)O2 (stereo not given),0.00626 (inactive)
9,C=CCn1c(=O)n(CCOC)c(=O)c2sc3ccccc3c21,0.00805 (inactive)
10,Cc1ccc(C(=O)CSc2n[nH]c(-c3ccco3)n2)cc1C,0.00302 (inactive)
11,Cc1ccc(-c2cn3nc(C)c(C)nc3n2)cc1,0.00494 (inactive)
12,O=C(NCCO)c1cc2ccccc2cc1O,0.00658 (inactive)
13,CCOCCCNC(=O)CS(=O)(=O)Cc1nc(-c2cccc(OC)c2)oc1C,0.00578 (inactive)
14,COc1ccccc1Cn1nnc2c(=O)[nH]c(C3CCN(C(=O)c4ccccc4Cl)CC3)nc21,0.00545 (inactive)
15,CCCCc1n[nH]c2c1C(=O)CC(C)(C)C2,0.00506 (inactive)
16,Cc1ccc(NC(=O)c2ccco2)c(NC(=O)c2cccs2)c1,0.00493 (inactive)
17,COc1ccc(NC(=O)CN2CCCCC2)cc1,0.00355 (inactive)
18,CCCCP(=O)(CCCC)c1ccccc1C(=O)O,0.00521 (inactive)
19,c1ccc2c(c1)CNc1ccccc1C2,0.00468 (inactive)
20,Cc1ccc(NC2=NC3(CCCCC3)N=C(N)N2)c(C)c1,0.00486 (inactive)

row,Compound,slope
1,CCCOC(=O)c1ccc(-c2c(C)noc2-c2ccc(OC)cc2O)o1,0.00302 (inactive)
2,CCOC(=O)C1CCN(Cc2ccc(OC)c(C)c2OC)CC1,0.00556 (inactive)
3,CC1CCCC(C)N1C(=O)CSc1nnc(-c2cccs2)o1 (stereo not given),0.0042 (inactive)
4,Cc1nc2ccccc2c2oc(C(=O)NCC3COc4ccccc4O3)cc12 (stereo not given),0.00744 (inactive)
5,O=C(c1ccccc1-c1nc(-c2ccccc2)no1)N1CCCC1,0.00572 (inactive)
6,COc1ccc(OC)c(C(C)NC=O)c1 (stereo not given),0.00556 (inactive)
7,CCSc1ccccc1C(=O)Nc1cccc(OC)c1,0.00513 (inactive)
8,O=S(=O)(NCc1ccc(Cl)cc1)c1cnc[nH]1,0.00614 (inactive)
9,Cc1ccc2oc(=O)c3cnn(CC(=O)NCCC(C)C)c3c2c1,0.0065 (inactive)
10,CCOC(=O)N1CCN(S(=O)(=O)c2ccc(OCC)c(C)c2)CC1,0.00615 (inactive)
11,Cc1cc(C(F)(F)F)nn1Cc1ccc(C(=O)NCc2ccco2)o1,0.00427 (inactive)
12,CC(=O)c1c(C)oc2ccc(NS(=O)(=O)c3ccc(O)c(C(=O)O)c3)cc12,0.00663 (inactive)
13,Cc1ccc(S(=O)(=O)NC(=O)c2cc(C)n(CCCn3ccnc3)c2C)cc1,0.00417 (inactive)
14,CC(C)(O)C1=NOC(c2ccccc2)C1 (stereo not given),0.00603 (inactive)
15,Cc1ccc(C(C(=O)NC2CCCCC2)N(C(=O)c2csnn2)C2CCCC2)o1 (stereo not given),0.00533 (inactive)
16,COCCNC(=O)CC(NS(=O)(=O)c1ccc(NC(C)=O)cc1)C(C)C (stereo not given),0.00454 (inactive)
17,COc1ccccc1CN1CC(C(=O)NCc2cccnc2)CC1=O (stereo not given),0.00742 (inactive)
18,O=C(NC1=NCCS1)NC12CC3CC(CC(C3)C1)C2,0.00362 (inactive)
19,CCc1nnc(NC(=O)C2CC(=O)N(Cc3ccco3)C2)s1 (stereo not given),0.00457 (inactive)
20,Cc1ccc2c(c1)nnn2C1CCN(C(=O)NC23CC4CC(CC(C4)C2)C3)CC1,0.00535 (inactive)

# Tested on: not listed separately
# Assay: blockers of RIG-like receptor reporter activation – cell-based, Sendai virus stimulus, luciferase, 10K MLSCN set, TLR/RLR signaling modifier project, primary screen (AID 602276;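 active means inhibition at or above 50% at 10 µM; inactive means inhibition below 50%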;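 further: firefly luciferase from ISG56 promoter only with Renilla not read in this screen; 0% = Sendai virus plus DMSO and 100% = medium plus DMSO without virus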)
# Details: HEK293 RL24 IRF3 luciferase reporter, at 10 µM, hits give high values
row,Compound,inhibition
1,O=C(Cn1nc(Cc2ccncc2)c2ccccc2c1=O)N1CCN(C(=O)c2ccco2)CC1,-0.346% (inactive)
2,O=C(CSc1nnnn1-c1ccc2c(c1)OCO2)NCc1cccs1,33.3% (inactive)
3,Cc1occc1-c1nnc(SCC(=O)c2ccc(F)cc2)n1Cc1ccco1,9.07% (inactive)
4,CC(C)(C)NC(=O)C(c1ccco1)N(C(=O)Cn1nnc(-c2ccc(F)cc2)n1)c1ccccc1F (stereo not given),10.9% (inactive)
5,CCOC(=O)C(CC)Sc1nc2c(c(=O)[nH]c(=O)n2C)n1C/C=C(/C)Cl (stereo not given),14.5% (inactive)
6,CCN1CCN(C(=O)Cn2ncc3ccsc3c2=O)CC1,3.05% (inactive)
7,Cc1cc(N2CCOCC2)nc2ccc(NC(=O)C3CCC(C)CC3)cc12 (stereo not given),-9.82% (inactive)
8,O=C(Nc1cccc(F)c1)C1C2C=CC3(CN(CCCN4CCOCC4)C(=O)C13)O2 (stereo not given),-14.3% (inactive)
9,C=CCn1c(=O)n(CCOC)c(=O)c2sc3ccccc3c21,-6.44% (inactive)
10,Cc1ccc(C(=O)CSc2n[nH]c(-c3ccco3)n2)cc1C,0.966% (inactive)
11,Cc1ccc(-c2cn3nc(C)c(C)nc3n2)cc1,20% (inactive)
12,O=C(NCCO)c1cc2ccccc2cc1O,-5.48% (inactive)
13,CCOCCCNC(=O)CS(=O)(=O)Cc1nc(-c2cccc(OC)c2)oc1C,12.4% (inactive)
14,COc1ccccc1Cn1nnc2c(=O)[nH]c(C3CCN(C(=O)c4ccccc4Cl)CC3)nc21,18.5% (inactive)
15,CCCCc1n[nH]c2c1C(=O)CC(C)(C)C2,3.68% (inactive)
16,Cc1ccc(NC(=O)c2ccco2)c(NC(=O)c2cccs2)c1,14.6% (inactive)
17,COc1ccc(NC(=O)CN2CCCCC2)cc1,3.07% (inactive)
18,CCCCP(=O)(CCCC)c1ccccc1C(=O)O,6.88% (inactive)
19,c1ccc2c(c1)CNc1ccccc1C2,7.99% (inactive)
20,Cc1ccc(NC2=NC3(CCCCC3)N=C(N)N2)c(C)c1,-10.3% (inactive)

row,Compound,inhibition
1,CCCOC(=O)c1ccc(-c2c(C)noc2-c2ccc(OC)cc2O)o1,1.25% (inactive)
2,CCOC(=O)C1CCN(Cc2ccc(OC)c(C)c2OC)CC1,-3.21% (inactive)
3,CC1CCCC(C)N1C(=O)CSc1nnc(-c2cccs2)o1 (stereo not given),-27.4% (inactive)
4,Cc1nc2ccccc2c2oc(C(=O)NCC3COc4ccccc4O3)cc12 (stereo not given),9.7% (inactive)
5,O=C(c1ccccc1-c1nc(-c2ccccc2)no1)N1CCCC1,-20.5% (inactive)
6,COc1ccc(OC)c(C(C)NC=O)c1 (stereo not given),0.449% (inactive)
7,CCSc1ccccc1C(=O)Nc1cccc(OC)c1,-8.73% (inactive)
8,O=S(=O)(NCc1ccc(Cl)cc1)c1cnc[nH]1,-8.39% (inactive)
9,Cc1ccc2oc(=O)c3cnn(CC(=O)NCCC(C)C)c3c2c1,7.61% (inactive)
10,CCOC(=O)N1CCN(S(=O)(=O)c2ccc(OCC)c(C)c2)CC1,0.885% (inactive)
11,Cc1cc(C(F)(F)F)nn1Cc1ccc(C(=O)NCc2ccco2)o1,-1.39% (inactive)
12,CC(=O)c1c(C)oc2ccc(NS(=O)(=O)c3ccc(O)c(C(=O)O)c3)cc12,7.79% (inactive)
13,Cc1ccc(S(=O)(=O)NC(=O)c2cc(C)n(CCCn3ccnc3)c2C)cc1,11.6% (inactive)
14,CC(C)(O)C1=NOC(c2ccccc2)C1 (stereo not given),6.77% (inactive)
15,Cc1ccc(C(C(=O)NC2CCCCC2)N(C(=O)c2csnn2)C2CCCC2)o1 (stereo not given),14.4% (inactive)
16,COCCNC(=O)CC(NS(=O)(=O)c1ccc(NC(C)=O)cc1)C(C)C (stereo not given),8.34% (inactive)
17,COc1ccccc1CN1CC(C(=O)NCc2cccnc2)CC1=O (stereo not given),7.79% (inactive)
18,O=C(NC1=NCCS1)NC12CC3CC(CC(C3)C1)C2,-1.24% (inactive)
19,CCc1nnc(NC(=O)C2CC(=O)N(Cc3ccco3)C2)s1 (stereo not given),13.8% (inactive)
20,Cc1ccc2c(c1)nnn2C1CCN(C(=O)NC23CC4CC(CC(C4)C2)C3)CC1,18.3% (inactive)
